HT1080-NT tox: kills 2HG-producing HT-1080-NT fibrosarcoma cells; Potency, µM (doses to about 46.1 µM), most hits filed as cytotoxic; HT-1080-NT fibrosarcoma viability, CellTiter-Glo ATP luminescence, 48 h; 360,000 tested, 1.6% active;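 further: NT is the 2HG producing partner of a matched IDH1 knockdown line; nearly all actives have a fitted effect of over 55% in size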
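Read-out is CellTiter-Glo luminescence after 10 minutes at room temperature, following 48 hours' compound treatment of HT-1080-NT cells (750 cells/well, RPMI, 5% FBS, 37 degrees C).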
uPA generation: blocks generation of uPA at the cell surface. cell surface uPA generation assay, qHTS. Potency, µM (top dose mostly 38.3 µM), most hits filed as inhibitors. 330,000 tested, 0.31% active. AID 540303; active means well fitted inhibition curve with a large enough effect; inconclusive means small, poorly fitted or top-dose-only effect; inactive means no such curve, though single readings can be large or run the other way; tested in mouse RAW 264.7 cells; further: nearly all actives have a fitted effect of over 55% in size
HT1080 IDH1KD tx: toxicity to HT-1080 IDH1 knockdown cells (counter line). HT-1080 IDH1 knockdown viability, ATP luminescence, 48 h. Potency, µM (doses to about 46.1 µM), usual class: cytotoxic. 360,000 tested, 2% active. AID 686971
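CellTiter-Glo luminescence after 48 h compound exposure at 37 degrees C of IDH1-knockdown HT-1080 cells in 5% FBS RPMI. %Activity scaled between DMSO wells and cell-free media wells, with curves fitted and assigned curve classes.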
IL-1B inflam inh: blocks inflammasome-driven IL-1 beta release; THP-1 LPS/ATP IL-1B secretion, AlphaLISA, 16 h; active compounds read low; activity change, % at 57.5 µM; 360,000 tested, 4.7% active; AID 743279; in the data active means activity change below about -50%; inconclusive means mostly about -30% to -49%
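THP-1 cells pretreated 1 hr with compounds (up to 57.5 uM final), then stimulated with LPS (250 ng/mL final) plus ATP (1.25 mM final); secreted IL-1B measured by AlphaLISA after 16 hr, decreased signal indicating inhibition.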
DT40 TDP1 no CPT: qHTS for Inhibitors of human tyrosyl-DNA phosphodiesterase 1 (TDP1): qHTS in cells in absence of CPT. DT40 Tdp1-/- hTDP1 cells, no CPT, ATP luminescence, 48 h. Potency, µM (top dose mostly 46.2 µM), usual class: inhibitors. 420,000 tested, 15% active. AID 686978, 2013; further: nearly all actives have a fitted effect of over 55% in size
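Growth kinetics read by CellTiter-Glo luminescence after ≥48 hr at 37 °C. Cells: DT40 Tdp1-/- stably carrying human TDP1, 400 per well, compound exposure in the absence of CPT (DMSO vehicle).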
TDP1 cell CPT: DT40-hTDP1 cell growth loss with CPT. Potency, µM (top dose mostly 46.2 µM), actives largely listed as inhibitors. 420,000 tested, 12% active. chicken DT40 Tdp1-/-;hTDP1 cells + 20 nM CPT, ATP luminescence, 48 h; further: nearly all actives have a fitted effect of over 55% in size
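Chicken DT40 Tdp1-/- cells complemented with human TDP1, 400 cells/well, exposed to compounds plus 20 nM camptothecin for at least 48 h at 37 C; viability read as ATP content by CellTiter-Glo luminescence.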
A number is an active result; . = inactive; ? = inconclusive; / = no result shown; [ ] = remark or other dose. Compounds with a hit are over-represented: about 19% of the library has one in this group of screens. Unless noted, the call rests on the fitted dose curve; in most records, active means well fitted curve in the direction sought with a large enough effect; inconclusive means small, poorly fitted or top-dose-only effect, or another doubt; inactive means no such curve, though single readings can be large; an effect the other way counts as inactive or inconclusive.

SMILES | HT1080-NT tox | uPA generation | HT1080 IDH1KD tx | IL-1B inflam inh | DT40 TDP1 no CPT | TDP1 cell CPT
COc1ccccc1C1CCCN1Cc1nc(-c2ccc(C)s2)oc1C (stereo not drawn) | . | . | ? | . | ? | 18µM
COc1ccccc1-c1cnc(C(O)c2cccc(C)c2C)[nH]1 (stereo not drawn) | . | / | . | . | 16µM | 15µM
c1csc(CCNc2ncnc3sc4c(c23)CCC4)c1 | . | ? | ? | . | 8.2µM | 3.66µM
Cc1ccc(-c2nn(C)c(=O)c3ccccc23)cc1S(=O)(=O)NCCCN(C)C | / | / | / | / | . | .
CCCCc1ccc(NC(=O)CC(C)=O)cc1 | . | / | . | . | . | .
CCO/C(C)=N/n1c2nc3ccccc3nc2c2c(=O)n(C3CCCC3)c(C)nc21 | . | . | . | . | 14.6µM | 18.4µM
Cc1cc(NC(=O)c2cccnc2)ccc1NC(=O)c1cc2ccccc2o1 | . | . | . | . | 10µM | 13µM
O=S(=O)(Cc1ccc(Cl)cc1)c1ccccc1-c1nnc(-c2ccc(Cl)cc2)o1 | . | . | . | . | ? | ?
COc1cc(NC(=O)Cn2c(=O)oc3cc(S(=O)(=O)N4CCCCCC4)ccc32)cc(OC)c1 | / | / | / | / | 21µM | 15µM
CC1CCCC(NC(=O)COC(=O)c2ccc(Cl)nc2)C1C (stereo not drawn) | . | . | . | . | . | .
Cc1ccccc1CS(=O)(=O)c1ncc(Cl)c(C(=O)Nc2ccc(F)cc2)n1 | ? | ? | ? | -98 | 2.1µM | 3.3µM
Cc1cc(OCC(=O)NCc2cccnc2)ccc1[N+](=O)[O-] | . | . | . | . | . | .
CS(=O)(=O)N1CCC2(CCN(c3ccccn3)CC2)CC1 | / | / | / | / | . | .
O=C(CN1CCOCC1)Nc1cccc(S(=O)(=O)N2CCCCCC2)c1 | . | . | . | . | . | .
COc1ccc(-c2cc(C(=O)OCC(=O)N3CCCCC3)c3ccccc3n2)cc1OC | . | . | . | . | 21µM | ?
COCCSc1ccccc1C(=O)N1CCc2ccccc2C1 | . | . | . | . | . | .
CC(C)=C[C@H]1C[C@H](C)[C@H]2CC[C@H](C)c3c(O[C@@H]4OC[C@@H](O)[C@H](O)C4O)c(O)c(C)c1c32 (stereo partly drawn) | ? | . | ? | -74 | ? | .
COC(=O)c1sc(NC(=O)CN2CCN(c3cccc(Cl)c3)CC2)c(C(=O)OC)c1C | . | . | . | . | 33µM | 29µM
CC(=O)NCCNc1nc(NCc2cccs2)nc2ccsc12 | . | / | . | . | ? | .
N=c1c2c(n(Cc3ccc(Br)cc3)c3c1CCC3)CCCC2 | 20.6µM | 3.98µM | 18.4µM | -81.1 | 0.517µM | 0.92µM
COc1ccc2cc(C(=O)N/N=C/c3sc4ccccc4c3O)ccc2c1 | ? | . | ? | . | 7.3µM | 10µM
CC(C)CCOc1ccc(C2CC(=O)N(C)C2=O)cc1 (stereo not drawn) | . | . | . | . | . | .
c1ccc(CN2CCN(c3nc(-c4ccccc4)nc4ccccc34)CC2)cc1 | . | . | . | ? | ? | ?
COC(=O)C1CCN(C(=O)C2CCN(C(=O)[C@@H](NS(=O)(=O)c3ccc(C)cc3)C(C)C)CC2)CC1 | . | . | . | . | . | .
COc1cc(/C=C2\CC/C(=C\c3ccc(OCCO)c(OC)c3)C2=O)ccc1OCCO | . | . | . | -77 | 23µM | ?
CSc1nc2c([nH]c3ccccc32)c(=O)n1-c1ccc(C)cc1 | / | / | / | / | . | .
O=C(NC(=S)Nc1ccccc1N1CCOCC1)c1ccc(-c2ccccc2F)o1 | . | . | . | . | 23µM | 13µM
C[C@H](CO)N1C[C@H](C)[C@@H](CN(C)C(=O)Nc2ccccc2)Oc2c(NC(=O)C3CCCCC3)cccc2C1=O | . | . | . | . | . | .

Screening results (PubChem)
